Drawing on ChEMBL document CHEMBL3433997, “St. Jude Leishmania screening dataset” (2016), this text covers inhibition for 25 compounds.

Chain of Solute carrier family 2, facilitated glucose transporter member 1 (Homo sapiens) (P11166 whole entry): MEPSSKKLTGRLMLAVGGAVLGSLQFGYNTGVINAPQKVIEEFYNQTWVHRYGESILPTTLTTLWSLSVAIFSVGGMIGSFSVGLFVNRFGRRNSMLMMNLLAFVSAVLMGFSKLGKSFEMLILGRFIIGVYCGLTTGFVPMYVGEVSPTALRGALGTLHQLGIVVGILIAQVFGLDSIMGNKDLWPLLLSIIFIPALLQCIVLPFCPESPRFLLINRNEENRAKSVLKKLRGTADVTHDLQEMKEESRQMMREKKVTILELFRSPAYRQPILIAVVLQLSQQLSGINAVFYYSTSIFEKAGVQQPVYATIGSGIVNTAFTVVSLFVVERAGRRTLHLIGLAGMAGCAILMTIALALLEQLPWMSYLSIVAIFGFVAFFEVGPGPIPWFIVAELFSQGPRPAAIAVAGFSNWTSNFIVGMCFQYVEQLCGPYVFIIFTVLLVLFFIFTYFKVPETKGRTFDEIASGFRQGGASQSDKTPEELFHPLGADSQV

This assay addresses Solute carrier family 2, facilitated glucose transporter member 1 (Homo sapiens) (UniProt P11166). Briefly: ST_JUDE_LEISH: Cytotoxicity at 2uM final concentration against transgenic Leishmania Mexicana promastigotes LmGLUT1 that are glucose transport deficient and complemented with the human glucose transporter GLUT1. Activity is measured by DNA content using SYBR green in vitro. Format: functional.
On to `COc1ccc(Nc2nc(N/N=C/c3cc(Br)ccc3O)nc(Nc3ccc([N+](=O)[O-])cc3)n2)cc1`, for which the inhibition worked out at 0.02%.

Take `O=C(Nc1cccc(-c2csc(-c3nc4ccccc4[nH]3)c2)c1)c1ccncc1`: the inhibition amounted to 11.6%.

For the compound `CCCc1cc(Cc2cnc(N)nc2N)cc2c1OC(C)(C)C2`, the inhibition was 5.74%.

Regarding `CN(C)CCCNCCS(=O)(=O)c1cccc(Nc2ccc(-c3cccc(N(C)C)c3)cn2)c1`, the inhibition is 1.72%.

Consider `Cc1cc(=NN=Cc2ccccc2F)c2cccc(C)c2[nH]1`, for which the inhibition was determined as 3.9%.

`COc1ccc(C(=O)Nc2ccc3nc(N4CCCCC4)cc(C)c3c2)cc1[N+](=O)[O-]`: the inhibition was 2.05%.

Turning to `O=C(Nc1ccc(Cl)c(Cl)c1)Nc1ccc2nccc(N3CCN(Cc4ccccc4)CC3)c2c1`, the inhibition is 3.7%.

Consider `Cc1cc(N[C@@H](Cc2ccccc2)C(=O)NCc2cccc(F)c2)nc(NCc2ccccc2C)n1`, for which the inhibition is 5.14%.

Take `Cc1cc(NC(=O)Nc2cccc(N(C)C)c2)c2ccccc2n1`: the inhibition was found to be 2.29%.

Regarding `CC[C@@]1(O)C(=O)OCc2c1cc1n(c2=O)Cc2c-1nc1cc3c(cc1c2CN1CCN(C)CC1)OCCO3`, the inhibition worked out at 7.46%.

With `Cc1cccc2nc(-c3cccc(-c4ccc(CN5CCCC5CN)cc4)c3)[nH]c12` (stereo not given), the inhibition worked out at 1.85%.

Regarding `CC(CNC(=O)C(c1cc2ccccc2o1)N1CCN(C(c2ccccc2)c2ccccc2)CC1)c1ccccc1` (stereo not given), the inhibition stood at 3.49%.

As to `N#Cc1cncc(-c2nc3c(N4CCC(Cc5ccccc5)CC4)cccc3n2C2CCNC2)c1` (stereo not given), the inhibition was -0.31%.

As to `CCCOc1ccc(NC(=O)c2cccs2)cc1Cl`, the inhibition was found to be 10%.

As for `Cc1ccc(F)c(OCC2CCN(c3ncc(C(=O)NC4CC4)cc3Cl)CC2)c1`, the inhibition was -1.14%.

With `COC(=O)c1cccc(C#CCCOCCCCCCNC[C@H](O)c2cc(Cl)c(N)c(Cl)c2)c1`, the inhibition was 2.64%.

For the compound `Cc1cc(C(=O)Nc2ccc(-c3nc4ccccc4[nH]3)cc2)ccc1[N+](=O)[O-]`, the inhibition came to 3.49%.

With `Cc1ccc(CNC(=O)[C@H](CC(C)C)Nc2cc(C)nc(Nc3ccccc3)n2)cc1`, the inhibition was 3.16%.

On to `COc1cc(-c2nc(-c3ccccc3)c(-c3ccccc3)[nH]2)ccc1OCCN(C)C`, for which the inhibition worked out at 1.69%.

Consider `c1ccc(CN2CCCN(c3ccc4c(c3)CCN(Cc3ccc(-c5ncc[nH]5)cc3)CC4)CC2)cc1`, for which the inhibition was determined as 2.8%.

`COc1ccc(-c2ccc(S(=O)(=O)Nc3cc4c(cc3OC(C)C)CCNCC4)cc2)cc1`: the inhibition was -2.14%.

As for `Cc1cc(OCCCN2CCC(NS(=O)(=O)c3cc(Br)c(Cl)s3)CC2)c2ccccc2n1`, the inhibition is -1.11%.

For the compound `Cc1onc(-c2ccccc2)c1-c1nc(NCCC(c2ccccc2)c2ccccc2)no1`, the inhibition is 9.17%.

As to `CN(C)CCn1c(N)c(-c2nc3ccccc3s2)c2nc(C#N)c(C#N)nc21`, the inhibition was 2.02%.

As to `CC1(C)CNCc2cc(NC(=O)/C=C/c3ccc(Cl)cc3)ccc21`, the inhibition was 0.41%.
